Laboratory results from PubChem BioAssay (EPA / NIEHS).
Active and inactive are the calls of the source. How the source made its calls, unless noted: active means hit-call score of the fitted dose curve at least 0.9, where 1 is the maximum; inactive means score below 0.9.

Columns and labels:
[1] = IUF_NPC1b_proliferation_BrdU_72hr: Leibniz Research Institute for Environmental Medicine (IUF) 72-hour Neural Progenitor Cell Bromodeoxyuridine (BrdU) Proliferation Assay (NPC1b) (AID 2284207)
Outline: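 Human fetal cortex-derived (GW 16-19) neural progenitor spheres, 0.25-0.35 mm, one per well in EGF/FGF proliferation medium, exposed to compound for 72 h at 37C, pH 7.2-7.6. BrdU incorporation over the final 16 h read by luminescence ELISA, relative to DMSO.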

[2] = IUF_NPC1_viability_72hr: Viability Assessment at 72 hours in the Leibniz Research Institute for Environmental Medicine (IUF) Neural Progenitor Cell Proliferation Assay (NPC1) (AID 2284209)
Outline: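 Three-day continuous exposure of human neural progenitor spheres under EGF/FGF-driven proliferation; cell viability scored by alamar blue signal versus DMSO.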

[3] = CCTE_Mundy_HCI_Cortical_Synap_Neur_Matur_NeuriteSpotCountPerNeuriteLength: CCTE's Synaptogenesis and Neurite Maturation Assay in rat cortical cells for Neurite Spot Count per Neurite Length, Mundy Lab (AID 2284210)
Outline: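 Synaptophysin spots per unit neurite length, measured by automated imaging of MAP2/synaptophysin/Hoechst-stained neurons. Cultures from rat cortex received chemical at DIV 7 with media change through DIV 12; glial growth arrested by AraC at DIV 5; DMSO baseline.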

[4] = CCTE_Mundy_HCI_Cortical_NOG_NeuriteLength: CCTE's Neurite Outgrowth Assay in rat cortical cells for Neurite Length, Mundy Lab (AID 2284213);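 on AC50: neurites imaged about 48 to 50 h after chemical exposure began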
Outline: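 First, rat primary cortical cells were plated and, 2 h later, given test chemical as a 1/10 dilution. Finally, βIII-tubulin immunostaining enabled automated imaging of neurite length.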

[5] = CCTE_Mundy_HCI_Cortical_Synap_Neur_Matur_NeuriteLength: CCTE's Synaptogenesis and Neurite Maturation Assay in rat cortical cells for Neurite Length, Mundy Lab (AID 2284214)
Outline: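 DMSO-normalised neurite length, from high-content imaging of anti-MAP2-stained rat cortical cells fixed at DIV 12. Glia were suppressed with AraC (DIV 5) before chemical exposure from DIV 7.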

[6] = CCTE_Mundy_HCI_Cortical_Synap_Neur_Matur_NeuriteSpotCountPerNeuron: CCTE's Synaptogenesis and Neurite Maturation Assay in rat cortical cells for Neurite Spot Count per Neuron Count, Mundy Lab (AID 2284215)
Outline: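 Rat primary cortical cultures given AraC at DIV 5, dosed from DIV 7 to DIV 12 with media change. Fixed, stained for MAP2, synaptophysin and Hoechst; neurite-associated synaptophysin puncta per neuron quantified by high-content imaging versus DMSO.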

[7] = CCTE_Mundy_HCI_Cortical_Synap_Neur_Matur_SynapseCount: CCTE's Synaptogenesis and Neurite Maturation Assay in rat cortical cells for Synapse Count, Mundy Lab (AID 2284218)
Outline: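 Endpoint: synapses/neuron by HCI (synaptophysin puncta on MAP2-labelled neurites, Hoechst nuclei). Rat primary cortical cells, AraC DIV 5, dosed DIV 7, fixed DIV 12; DMSO negative control.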

[8] = CCTE_Mundy_HCI_Cortical_Synap_Neur_Matur_CellBodySpotCount: CCTE's Synaptogenesis and Neurite Maturation Assay in rat cortical cells for Cell Body Spot Count, Mundy Lab (AID 2284223)
Outline: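 Primary rat cortical cultures, AraC added at DIV 5; dosed DIV 7 through DIV 12 […]. Fixed, stained for MAP2 and synaptophysin with Hoechst; cell body-associated synaptophysin puncta per neuron counted by high-content imaging, loss vs DMSO.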

[9] = CCTE_Mundy_HCI_hNP1_Casp3_7: CCTE's Caspase-Glo 3/7 Assay in human neuroprogenitor cells for Apoptosis, Mundy Lab (AID 2284240)
Outline: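 Apoptosis is scored by activated caspase-3/7 luminescence in WA09-derived neural progenitor cells, measured 26.5 h after chemical dosing. Values represent gain of signal relative to DMSO vehicle.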

[10] = IUF_NPC2c_oligodendrocyte_migration_120hr: Leibniz Research Institute for Environmental Medicine (IUF) 120-hour Neural Progenitor Cell Migration Assay for Oligodendrocyte Migration (NPC2c) (AID 2284297);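 further: O4-positive oligodendrocyte migration distance divided by radial glia migration distance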
Outline: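 Human fetal neural progenitor spheres (0.3 mm) are plated on poly-D-lysine/laminin in N2 differentiation medium and exposed for 120 h, with half-medium renewal at day 3. Oligodendrocyte (O4+) migration distance comes from ICC imaging, normalised to radial glia migration.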

[11] = IUF_NPC2a_radial_glia_migration_120hr: Leibniz Research Institute for Environmental Medicine (IUF) 120-hour Neural Progenitor Cell Migration Assay for Radial Glia Migration (NPC2a) (AID 2284298)
Outline: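 Human fetal-cortex neural progenitor spheres (0.3 mm) plated on poly-D-lysine/laminin in N2 differentiation medium, exposed 120 h at 37C with half-medium renewal at day 3. Radial glia migration distance (um) measured from Hoechst-stained nuclei images; DMSO baseline.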

[12] = IUF_NPC2a_radial_glia_migration_72hr: Leibniz Research Institute for Environmental Medicine (IUF) 72-hour Neural Progenitor Cell Migration Assay for Radial Glia Migration (NPC2a) (AID 2284299)
Outline: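 Spheres of human primary neural progenitors migrate on poly-D-lysine/laminin under compound exposure at 37C, 5% CO2. The 72 h radial glia migration distance comes from brightfield images, measured manually.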

[13] = IUF_NPC2b_neuronal_migration_120hr: Leibniz Research Institute for Environmental Medicine (IUF) 120-hour Neural Progenitor Cell Migration Assay for Neuron Migration (NPC2b) (AID 2284300)
Outline: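 0.3 mm hNPC spheres on poly-D-lysine/laminin in N2 differentiation medium exposed 120 h, half-medium refresh day 3; 7 concentrations, DMSO max 0.1%. Neuron (TUBB3) distance from sphere core by ICC imaging, normalised to radial glia migration.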

[14] = IUF_NPC3_neuronal_differentiation_120hr: Leibniz Research Institute for Environmental Medicine (IUF) 120-hour Neuronal Differentiation Assay (NPC3) (AID 2284301)
Outline: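 Value is percent TUBB3-positive neurons among Hoechst-stained nuclei in the migration area, scored by trained CNN after 120 h differentiation. Primary hNPC spheres on poly-D-lysine/laminin, N2 medium, continuous dosing from day 0, half-refeed day 3; DMSO reference.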

[15] = IUF_NPC4_neurite_length_120hr: Leibniz Research Institute for Environmental Medicine (IUF) 120-hour Neuronal Morphology Assay for Neurite Length (NPC4) (AID 2284302)
Outline: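 Neurite length, the mean in um across TUBB3-stained neurons, is derived by skeletonization of high-content images after 120 h differentiation. Compound exposure, 7 concentrations plus solvent control, ran from plating of hNPC spheres on poly-D-lysine/laminin, with medium half-replaced on day 3.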

[16] = IUF_NPC2-5_cytotoxicity_120hr: Cytotoxicity Assessment at 120 hours in the Leibniz Research Institute for Environmental Medicine (IUF) Neural Progenitor Cell Migration and Differentiation Assay (NPC2-5) (AID 2284307; active means hit-call score of the fitted dose curve at least 0.9, where 1 is the maximum)
Outline: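 Human fetal (GW 16-19) neural progenitor spheres (0.3 mm) plated on poly-D-lysine/laminin in N2 differentiation medium, exposed 120 h with half-medium renewal at day 3; 7 concentrations plus solvent control, DMSO ≤0.1%. LDH release in supernatant read by resorufin fluorescence.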

[17] = IUF_NPC2-5_cell_number_120hr: Cell Number Assessment at 120 hours in the Leibniz Research Institute for Environmental Medicine (IUF) Neural Progenitor Cell Migration and Differentiation Assay (NPC2-5) (AID 2284308);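 further: count of Hoechst-stained nuclei in migration zone around plated human neural progenitor spheres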
Outline: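 Human fetal neural progenitor spheres (0.3 mm) plated on poly-D-lysine/laminin in N2 differentiation medium, exposed five days across 7 concentrations with half-medium refresh at day 3. Hoechst-positive nuclei counted in migration area at 120 h, relative to DMSO.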

[18] = IUF_NPC2-5_viability_120hr: Viability Assessment at 120 hours in the Leibniz Research Institute for Environmental Medicine (IUF) Neural Progenitor Cell Migration and Differentiation Assay (NPC2-5) (AID 2284312)
Outline: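 Alamar blue resorufin fluorescence read after 5 days of differentiation, with compound present from day 0 and replenished at day 3. Primary hNPC spheres on laminin-coated plates, 37C; seven concentrations plus solvent control, fitted against DMSO.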

[19] = IUF_NPC1a_proliferation_area_72hr: Leibniz Research Institute for Environmental Medicine (IUF) 72-hour Neural Progenitor Cell Proliferation Area Assay (NPC1a) (AID 2284208)
Outline: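 Single 0.25–0.35 mm human fetal neural progenitor spheres in proliferation medium with EGF and FGF, exposed 72 h from plating without renewal at 37C, pH 7.2-7.6. Sphere area growth measured by automated phase-contrast imaging, relative to DMSO.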

[20] = UKN2_HCS_IMR90_cell_viability: Viability Assessment in the University of Konstanz (UKN) Leist Lab Neural Crest Cell Migration Assay in human induced IMR90 Pluripotent Stem Cells (UKN2) (AID 2284233);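 further: cells exposed to compound for 24 h after a 24 h migration phase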
Outline: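 After calcein-AM/Hoechst staining, viability is quantified by high-content fluorescence imaging, relative to DMSO, in iPSC (IMR90)-derived neural crest cells. Exposure lasts 24 h, starting after a 24 h migration period on PLO/laminin/fibronectin coating.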

Measured: AC50

O=[As]O
active: [1] 2.03 µM | [2] 2.96 µM | [4] 2.48 µM | [5] 6.45 µM | [6] 5 µM | [7] 5 µM | [8] 5 µM | [9] 3.8 µM | [11] 0.805 µM | [15] 0.752 µM
inactive: [3] | [10] | [12] | [13] | [14] | [16] | [17] | [18]

[O-][Cl+3]([O-])([O-])O
active: [1] 0.171 µM
not listed: [3] | [4] | [5] | [6] | [7] | [8] | [9]
inactive: all other assays above

Cn1nc(C(F)(F)F)c(CS(=O)(=O)C2=NOC(C)(C)C2)c1OC(F)F
active: [19] 22.1 µM | [4] 66.8 µM | [5] 28 µM | [6] 9.92 µM | [11] 33.8 µM | [14] 9.95 µM | [15] 42.3 µM
inactive: all other assays above

CCOP(=O)(OCC)SCSC(C)(C)C
active: [4] 49.5 µM | [11] 0.875 µM
inactive: all other assays above

CC(=O)[O-].CC(=O)[O-].O.O.O.[Pb+2]
inactive: all assays above

CC(=O)[O-].[Tl+]
active: [1] 82.1 µM | [19] 76.8 µM | [3] 35.1 µM | [4] 75.3 µM | [5] 23.8 µM | [6] 24.4 µM | [7] 31.9 µM | [8] 30.1 µM | [20] 90 µM | [10] 59.4 µM | [11] 44.2 µM | [12] 62.7 µM | [13] 33 µM | [14] 50.1 µM | [15] 34.6 µM | [17] 35.4 µM | [18] 21.6 µM
inactive: [2] | [9] | [16]

C[n+]1ccc(-c2cc[n+](C)cc2)cc1
active: [4] 29.8 µM | [5] 0.966 µM | [6] 0.989 µM | [7] 1.01 µM | [8] 14.4 µM | [11] 1.98 µM
inactive: all other assays above

CCOP(=O)(OCC)SCSCC
active: [4] 78.3 µM
inactive: all other assays above

CC1(C)C(C=C(Cl)Cl)C1C(=O)O[C@H](C#N)c1cccc(Oc2ccccc2)c1 (stereo partly specified)
active: [1] 12.8 µM | [3] 15.6 µM | [4] 82 µM | [5] 11 µM | [6] 10.8 µM | [7] 10.9 µM | [8] 12 µM | [9] 29.3 µM | [14] 0.851 µM
inactive: all other assays above

C#CCN(C)[C@H](C)Cc1ccccc1
inactive: [3] | [4] | [5] | [6] | [7] | [8] | [9]

C/C(=C/C=C/[C@@H](C)C(=O)O)[C@H]1CN[C@H](C(=O)O)[C@H]1CC(=O)O
active: [15] 0.0406 µM
not listed: [3] | [4] | [5] | [6] | [7] | [8] | [9]
inactive: all other assays above

CCOP(=O)(Oc1cnc(C(C)(C)C)nc1)OC(C)C (stereo unspecified)
active: [1] 2.63 µM
inactive: all other assays above
